# Screening data: PubChem, Sanford-Burnham Center for Chemical Genomics
# The list is not random: actives were taken first. Their share in the collection is about 31%.
# CYP2C19 inh: blocks human cytochrome P450 2C19; CYP2C19 Supersomes, luciferin-H EGE luminescence, 30 min; inhibition, % at 5 µM; P33261; 96,000 compounds, 21% hits;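 active means CYP2C19 inhibition above a set limit at 5 µM in the primary screen, cut at about 50% in these data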;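 further: plate controls were negative control wells for no effect and 2.5 mM tranylcypromine positive control for full effect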
# CYP2C19 act: cytochrome P450 2C19 (human) activation. P33261. recombinant CYP2C19, luciferin-H EGE luminescence; stronger effect = higher value; 0 = fully inhibited enzyme, 1 = untreated enzyme. activation factor at 5 µM. 96,000 tested, under 10 active;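 active means activation factor of at least 2 at 5 µM in the primary screen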;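 further: 0 = wells with 2.5 mM tranylcypromine and 1 = vehicle-only wells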
# PLAP act: human PLAP activation. P05187. activation fold at 20 µM. purified PLAP enzyme, luminescent substrate read-out; stronger effect = higher value. 96,000 compounds, 1.2% hits; in the data active means activation fold above about 2
# Target sequence (P05187 whole entry, looked up): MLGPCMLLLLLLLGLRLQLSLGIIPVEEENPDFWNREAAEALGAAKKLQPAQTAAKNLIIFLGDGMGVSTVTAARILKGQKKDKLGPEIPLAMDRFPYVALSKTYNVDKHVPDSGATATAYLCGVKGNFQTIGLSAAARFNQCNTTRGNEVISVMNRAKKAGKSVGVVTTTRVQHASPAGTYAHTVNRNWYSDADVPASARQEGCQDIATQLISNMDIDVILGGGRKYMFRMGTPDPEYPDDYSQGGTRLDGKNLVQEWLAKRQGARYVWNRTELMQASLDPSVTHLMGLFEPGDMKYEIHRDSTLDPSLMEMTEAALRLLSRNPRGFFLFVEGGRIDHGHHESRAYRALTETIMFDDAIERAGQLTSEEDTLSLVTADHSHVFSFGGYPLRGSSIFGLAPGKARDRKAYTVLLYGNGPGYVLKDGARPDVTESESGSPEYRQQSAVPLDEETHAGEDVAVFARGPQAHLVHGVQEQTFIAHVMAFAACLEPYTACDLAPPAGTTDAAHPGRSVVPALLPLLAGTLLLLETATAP
# CYP2C9 act: activators of human CYP2C9; activation factor at 5 µM; P11712; recombinant CYP2C9, luciferin-H conversion, luminescence; stronger effect = higher value; factor 1 = untreated enzyme, 0 = blocked; 96,000 compounds, 1.4% hits;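 active means activation factor of 2 or more for CYP2C9 at a 5 µM dose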;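 further: 0 = sulfaphenazole-blocked wells and 1 = vehicle-only wells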
# CYP2C9 inh: human CYP2C9 inhibition; P11712; AID 777; CYP2C9 Supersomes, luciferin-H conversion, luminescence; inhibition, % at 5 µM; 96,000 compounds, 20% hits;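 active means blocking of liver enzyme CYP2C9 beyond about 50% at 5 µM, limit read from the data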
# * marks the source's active call; other numbers are inactive results.
SMILES,CYP2C19 inh,CYP2C19 act,PLAP act,CYP2C9 act,CYP2C9 inh
Cc1csc(CCc2nc(C)cs2)n1,16,0.8,0.9,0.9,9
COc1ccc(NC(=O)c2c(Cl)n(C)c3ccccc23)cc1,13,0.9,1,2.3*,-126
Cc1cc(C)cc(N2C(=O)N(c3ccccc3C)C3CS(=O)(=O)CC32)c1 (stereo unspecified),94*,0.1,0.9,0.9,9
CC1=C(C(N)=O)C(c2ccc(Cl)cc2Cl)n2ncnc2N1 (stereo unspecified),51*,0.5,1,1.1,-5
CCN(CC)C(=O)C1CCN(S(=O)(=O)c2ccc(C3CNC(=O)C3)cc2)CC1 (stereo unspecified),3,1,1.1,0.8,18
CCn1cnc2scc(-c3ccccc3)c2c1=O,7,0.9,1,1,-3
CC(C)C(NS(=O)(=O)c1ccc2c(c1)oc(=O)n2C)C(=O)N1CCN(Cc2ccccc2)CC1 (stereo unspecified),20,0.8,1.6,0.9,13
Cc1cc(CCN2CCC(=O)NC2=S)ccc1OC(C)C,80*,0.2,0.9,0.7,25
CCCc1cc(C(=O)NCc2cccs2)no1,74*,0.3,0.8,0.7,32
O=C(Cc1ccccc1)Nc1ccc2oc(-c3ccncc3)nc2c1,4,1,1,0.9,10
CC(=O)N(Cc1cc2cc(C)c(C)cc2n2nnnc12)CC1COCCO1 (stereo unspecified),25,0.8,1.1,1,4
CCOc1ccc(N2C(=O)Nc3ccccc3C2(O)C(=O)NCc2ccc3c(c2)OCO3)cc1 (stereo unspecified),19,0.8,0.8,2.4*,-141
COc1ccc(C(=O)N/N=C2/SCC(=O)N2Cc2ccc3c(c2)OCO3)cc1OC,-1,1,1,0.8,23
NCCCCCc1nnc(SCC(=O)c2ccc(Cl)cc2)o1,59*,0.4,1.1,0.2,75*
O=C(O)c1ccccc1C(=O)NCC(O)COCC1CC=CCC1 (stereo unspecified),92*,0.1,1.1,0.9,13
CCOC(=O)COc1ccc(Oc2nc(C)cc(OC)n2)nn1,-7,1.1,0.9,1.1,-14
CC(C)=CCSc1nnc([C@@H](NC(=O)OC(C)(C)C)C(C)C)o1,55*,0.4,1.9,0.6,44
COc1ccc(C)cc1S(=O)(=O)N(CC(=O)N1CCOCC1)Cc1ccccc1,66*,0.3,1.6,0.6,45
O=c1[nH]c2ccccc2n2c(-c3ccncc3)nnc12,12,0.9,1,0.9,11
O=c1c2ccccc2ncn1Cc1nc2ccccc2s1,82*,0.2,1.3,0.2,77*
CCn1cc(S(=O)(=O)CC(=O)Nc2ccc(OC)cc2)c2ccccc21,56*,0.4,1,0.5,48
Cc1cc(NC(=O)c2ccc(S(=O)(=O)Nc3ccccc3)cc2)no1,21,0.8,1,0.5,52*
Cc1ccc(C)c2c1[nH]c1ccc([N+](=O)[O-])cc12,78*,0.2,0.7,0.4,61*
COc1ccc(NC(=O)c2ccccc2NC(=O)COc2ccccc2)cc1,-18,1.2,1,0.5,52*
N#CC1(C#N)C2=C(CCCC2)NC(c2ccccc2)C1(C#N)C#N (stereo unspecified),15,0.9,1.5,0.6,40
SMILES,CYP2C19 inh,CYP2C19 act,PLAP act,CYP2C9 act,CYP2C9 inh
Cc1ccc(S(=O)(=O)Nc2nc3ccccc3s2)cc1,7,0.9,0.8,0.6,44
O=C(CSc1nc2c([nH]c3ccccc32)c(=O)n1-c1ccc(F)cc1)NCc1ccco1,3,1,1.1,0.9,15
Cc1ccc(SCc2nc(-c3ccccn3)no2)cc1,86*,0.1,0.8,0.5,52*
Cc1cccc(Oc2ccc(N)cc2)c1,84*,0.2,0.9,0.7,29
O=C(COc1ccc([N+](=O)[O-])cc1)NN=C1CCCC1,18,0.8,0.9,0.9,10
CCn1c(SCC(=O)Nc2ccc(C(=O)OC)cc2)nnc1-c1cccs1,51*,0.5,0.9,0.6,38
C=CCc1c(C)nc(SC)nc1Nc1ccc(C(C)=O)cc1,94*,0.1,1.6,0,97*
CCCNC(=O)c1ccccc1C(=O)NCCC,-5,1.1,0.8,0.9,7
O=C(Nc1cccc(Br)c1)/C(=C\c1cccnc1)NC(=O)c1ccco1,4,1,1.1,0.9,14
O=C(Nc1nc(-c2cccnc2)cs1)c1ccc(S(=O)(=O)N2CCOCC2)cc1,8,0.9,1,0.9,10
CN1CCN(C(=O)c2ccccc2NC(=O)Cc2ccccc2)CC1,5,0.9,1,1,3
CSCCNC(C)=O,-13,1.1,0.9,1.1,-15
O=C(C1CCCN1S(=O)(=O)c1ccc(Cl)c(Cl)c1)N1CCOCC1 (stereo unspecified),-1,1,1.1,1.6,-62
Cc1nnc(NC(=O)c2cccc(S(=O)(=O)N3CC(c4ccccc4)CC3=O)c2)s1 (stereo unspecified),-1,1,1,0.5,46
CC(C)=CC(=O)Nc1ccccc1Br,12,0.9,0.8,1,2
Cc1cc(Cl)ccc1Oc1nccc(N(C)C)c1C#N,24,0.8,1.1,0.4,61*
Cc1nnc(NC(=O)CSc2nnc(Cc3ccccc3)n2-c2ccccc2)s1,6,0.9,1.4,0.7,34
Cc1ccccc1SCC(=O)Nc1cccc(C#N)c1,45,0.5,0.7,1.9,-94
CN(C)c1cccc(C(=O)Nc2ccc3nc4n(c(=O)c3c2)CCCCC4)c1,76*,0.2,1.3,0.2,76*
Cc1noc2ncnc(Oc3ccccc3)c12,76*,0.2,1.1,0.5,49
O=C(Cc1ccccc1)NC(Nc1ccccc1)C(Cl)(Cl)Cl (stereo unspecified),82*,0.2,0.9,0.3,73*
CCN(c1ccccc1)S(=O)(=O)c1ccc(OCc2c(C)noc2C)cc1,72*,0.3,1,0.1,86*
Nc1nonc1-n1nncc1-c1ccccc1,16,0.8,1.1,1,4
Cc1[nH]n(-c2ccccc2)c(=O)c1-c1ccc(Cl)cc1,3,1,0.9,0.5,45
O=C(CN(C1CC1)S(=O)(=O)c1ccc(S(=O)(=O)N2CCCCCC2)cc1)Nc1ccccc1,46,0.5,0.7,0.6,40
SMILES,CYP2C19 inh,CYP2C19 act,PLAP act,CYP2C9 act,CYP2C9 inh
CCCn1c(SC(C)C(=O)O)nc2ccccc21 (stereo unspecified),11,0.9,1.2,1.3,-34
Nc1nonc1-c1noc(CCCCCN2C(=O)c3ccccc3C2=O)n1,6,0.9,1.1,0.9,13
O=C(Oc1cccc(N2C(=O)CCC2=O)c1)C1CC(=O)N(c2ccc(Br)cc2)C1 (stereo unspecified),-10,1.1,1,0.9,6
O=C(COc1ccc(F)cc1)Nc1ccc(-n2cnnn2)cc1,76*,0.2,1,0.8,25
Cc1ccc(-c2noc(=O)n2CC(=O)Nc2ccc(S(=O)(=O)NC3CC3)cc2)cc1,45,0.6,1.1,0.1,93*
C=CCOCC(O)CS(=O)(=O)Cc1ccc(Cl)cc1 (stereo unspecified),74*,0.3,0.8,0.8,17
